Screens (PubChem)
This excerpt belongs to a sample that is enriched for hits.
IDE exosite inh: displaces the probe from the exo-site of human IDE; z-score at 20 µM; purified IDE, FL-6b probe fluorescence polarization; stronger effect = lower value; hit rate 6.3% among 17,000;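 active = z-score of -3 or lower, meaning strong loss of probe binding signal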;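 also: His-tagged human IDE residues 42-1019 made in E. coli with 30 nM FL-6b probe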
Numbers without * were called inactive.

SMILES | IDE exosite inh
CC(C)NC(=O)N1[C@H](CO)[C@@H](c2ccccc2)[C@H]1CN(C)C(=O)c1ccncc1 | 4.4
Cc1cccc(-c2ccc([C@H]3[C@@H](CO)N4CCCCN(S(=O)(=O)c5cn(C)cn5)C[C@@H]34)cc2)c1 | 0.53
O=C(c1ccc(F)cc1)N1C[C@@H]2N[C@H](C1)C2c1ccc(-c2ccc(F)cc2)cc1 (stereo not given in full) | 3.9
O=C(CC1CC1)N1CC(=O)N2[C@H](CO)[C@@H](c3ccc(C#Cc4ccccc4)cc3)[C@@H]2C1 | -7.7*
Cc1noc(C)c1NC(=O)Nc1ccc2c(c1)C(=O)N(C)[C@H]1CC[C@H](CC(=O)N[C@@H]3CCN(Cc4ccccc4)C3)O[C@@H]1CO2 | -0.77
COc1ccc(NC(=O)N2CC(=O)N3[C@H](CO)[C@H](c4ccc(/C=C/c5ccccc5)cc4)[C@@H]3C2)cc1 | -1.2
O=C(C[C@@H]1CC[C@@H]2[C@H](COC[C@H](O)CN2CCC(F)(F)F)O1)NCC1CC1 | 1.2
CN(C)CC(=O)N1CCCCN2[C@@H](CO)[C@H](c3ccc(/C=C/c4ccccc4)cc3)[C@@H]2C1 | -6.5*
O=C(Nc1cccc(F)c1)N1CCCCN2[C@H](C1)[C@@H](c1ccc(-c3ccccc3F)cc1)[C@@H]2CO | 3.3
COc1ccc([C@H]2CC=CC[C@@H](C)Oc3ccccc3C(=O)N(C)[C@H](Cc3ccccc3)C(=O)N2)c(OC)c1 (mixture of isomers) | 2
CN(C)CC#Cc1ccc([C@@H]2[C@@H](CO)N3C(=O)CN(C(=O)Cc4ccccc4)C[C@H]23)cc1 | 1.7
CCCC#Cc1ccc([C@H]2[C@@H](C#N)N(C(=O)CN3CCOCC3)[C@@H]2CO)cc1 | -1
O=C(c1cnccn1)N1CC(=O)N2[C@@H](CO)[C@H](c3ccc(C4=CCCCC4)cc3)[C@@H]2C1 | -1.6
N#C[C@@H]1[C@H](c2ccccc2-c2ccccc2F)[C@H](CO)N1C(=O)c1cccc(F)c1 | 0.18
O=C(C1CCCCC1)N1CC(=O)N2[C@H](CO)[C@H](c3ccc(C#Cc4cccc(F)c4)cc3)[C@H]2C1 | -2.9
COCC(=O)N1CCCCN2[C@H](C1)[C@H](c1ccc(-c3cccc(C)c3)cc1)[C@@H]2CO | -3*
CCS(=O)(=O)N1CC2(CN(Cc3ccc4c(c3)OCO4)[C@@H](CO)c3c2c2ccc(OC)cc2n3C)C1 | -0.37
CCC(=O)Nc1ccc2c(c1)OC[C@@H](C)N(Cc1ccccc1)C[C@@H](C)[C@@H](OC)CN(C)C2=O | 2.3
OC[C@@H]1[C@@H](c2ccc(C#Cc3ccccc3)cc2)[C@@H]2CN(CC3CCOCC3)CCCCN12 | -2.6
COc1cccc(NC(=O)C[C@H]2CC[C@H]3[C@H](COc4ccc(NS(=O)(=O)c5cccc(F)c5)cc4C(=O)N3C)O2)c1 | 1
Cc1ccc(S(=O)(=O)Nc2ccc3c(c2)C(=O)N([C@@H](C)CO)C[C@H](C)[C@H](CN(C)S(=O)(=O)c2cccs2)OCCCC[C@H](C)O3)cc1 | -1.1
O=C(c1ccncc1)N1CCCCN2[C@H](CO)[C@H](c3ccc(C#Cc4ccccn4)cc3)[C@@H]2C1 | -0.33
O=C(C1CC1)N1CC(=O)N2[C@H](CO)[C@@H](c3ccc(C#Cc4cccc(F)c4)cc3)[C@@H]2C1 | -5.7*
Cc1ccc(CN2CC(=O)N3[C@@H](CO)[C@H](c4ccc(-c5ccccc5F)cc4)[C@@H]3C2)cc1 | -0.51
O=C(C1CCCC1)N1CC(=O)N2[C@H](CO)[C@H](c3ccc(-c4ccccc4F)cc3)[C@@H]2C1 | -3.6*
SMILES | IDE exosite inh
CS(=O)(=O)N1[C@H](CO)[C@H](c2ccccc2-c2ccc(F)cc2)[C@@H]1C#N | -0.52
COCC(=O)N1[C@@H](C#N)[C@@H](c2ccccc2-c2ccccc2F)[C@@H]1CO | 0.23
CNC[C@H]1OCCCC[C@@H](C)Oc2ccc(NS(=O)(=O)c3ccc(F)cc3)cc2C(=O)N([C@H](C)CO)C[C@@H]1C | 0.19
O=C(CC1CC1)N1CC(=O)N2[C@H](C1)[C@H](c1ccc(C#Cc3ccc(F)cc3)cc1)[C@@H]2CO | -1.7
O=C(C1CCC1)N1CC(=O)N2[C@H](CO)[C@@H](c3ccc(-c4cccnc4)cc3)[C@H]2C1 | 1.7
O=C(c1cccnc1)N1CCCCN2[C@H](C1)[C@@H](c1ccc(C#Cc3cccnc3)cc1)[C@@H]2CO | 1.9
COC(=O)C[C@H]1C[C@H]2c3cc(NC(=O)c4ccc5c(c4)OCO5)ccc3O[C@H]2[C@@H](CO)O1 | -0.57
COCC(=O)N1CCCCN2[C@H](C1)[C@@H](c1ccc(-c3ccc(F)cc3)cc1)[C@@H]2CO | 1.1
CN1c2ccc(Br)cc2[C@@H]2[C@@H](CCN2C(=O)Nc2cccc(F)c2)[C@@H]1CO | -0.6
COc1ccc(-c2ccc([C@H]3[C@H](CO)N4CCCCN(C(=O)c5ccc6c(c5)OCO6)C[C@@H]34)cc2)cc1 | 1.3
Cc1cccc(-c2ccc([C@H]3[C@H](CO)N4CCCCN(S(=O)(=O)c5ccccc5C)C[C@@H]34)cc2)c1 | 1.3
C[C@@H]1CCCCO[C@@H](CN(C)C(=O)NC2CCCCC2)[C@H](C)CN([C@H](C)CO)C(=O)c2cc(N(C)C)ccc2O1 | 0.55
COc1ccc(C#Cc2ccc([C@@H]3[C@@H](CO)N4CCCCN(C(=O)Nc5ccc(F)cc5)C[C@@H]34)cc2)cc1 | 2.8
CCCNC(=O)N1[C@H](CO)[C@H](c2ccccc2-c2ccc(OC)cc2)[C@@H]1C#N | 0.18
